Inconclusive results are not listed. Activity calls are given as the source filed them. How the source made its calls, unless noted: active means hit-call score of the fitted dose curve at least 0.9, where 1 is the maximum; inactive means score below 0.9.
Legend:
[1] = target: Nuclear respiratory factor 1 (Homo sapiens) (UniProt Q16656); assay: ATG_NRF1_CIS: Attagene CIS-FACTORIAL HepG2 Assay for human Nuclear Respiratory Factor 1 (NRF1) Orphan Gene (AID 2282987); settings: HepG2 NRF1 cis-element reporter, Attagene multiplex; actives raise or lower the signal
Method in brief: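 Endogenous factor activity was captured via cis-element-driven reporter transcripts in HepG2 cells. Following 24 h chemical treatment, transcripts were quantified by RT-PCR and capillary electrophoresis.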

[2] = ATG_NFI_CIS: Attagene CIS-FACTORIAL HepG2 Assay for human Nuclear Factor I (NFI) (AID 2282989); settings: HepG2 cis-regulatory reporter, NFI response element transcription; actives raise or lower the signal
Method in brief: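 Cells: human liver HepG2, transiently transfected with promoter-regulated reporter transcription units. Exposure 24 h. Detection: fluorescent RT-PCR products separated by capillary electrophoresis, normalised to DMSO negative control.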

[3] = target: Myc proto-oncogene protein (Homo sapiens) (UniProt P01106); assay: ATG_Myc_CIS: Attagene CIS-FACTORIAL HepG2 Assay for human Myelocytomatosis (Myc) Proto-Oncogene Transcription Factor (AID 2282990); settings: HepG2, Attagene cis-reporter transcription factor activity; actives raise or lower the signal
Method in brief: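 After 24 h chemical treatment of HepG2 cells carrying multiplexed cis-regulated reporter constructs, reporter transcripts quantified by RT-PCR and capillary electrophoresis of fluorescent fragments. Gain or loss fitted against DMSO baseline.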

[4] = ATG_NF_kB_CIS: Attagene CIS-FACTORIAL HepG2 Assay for human Nuclear Factor Kappa B (NF-kB) (AID 2282991); settings: HepG2 Attagene cis-factorial NF-kB reporter mRNA; actives raise or lower the signal
Method in brief: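 After 24 h compound incubation, transfected HepG2 cells yield total RNA; reporter cDNA is PCR-amplified, end-labelled with 6-FAM, HpaI-digested and analysed on a genetic analyser. Endogenous factor activity, DMSO-referenced bidirectional fit.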

[5] = ATG_NRF2_ARE_CIS: Attagene CIS-FACTORIAL HepG2 Assay for human Nuclear Factor Erythroid 2 Related Factor 2 (NFR2) response to Antioxidant Response Elements (ARE) (AID 2282992); settings: HepG2 Attagene ARE/NRF2 reporter, transcription factor activity; actives raise or lower the signal;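 on AC50: reporter mRNA level measured by RT-PCR and capillary electrophoresis fluorescence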
Method in brief: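 Readout: reporter mRNA quantified by RT-PCR plus FAM-labelled primer extension, HpaI digestion and capillary electrophoresis, 24 h after dosing transfected HepG2 cells. Gain or loss of signal is fitted bidirectionally against DMSO baseline.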

[6] = ATG_Oct_MLP_CIS: Attagene CIS-FACTORIAL HepG2 Assay for human Octamer-Binding Transcription Factor (Oct) (AID 2282993); settings: HepG2 Attagene cis-factorial Oct reporter, mRNA; actives raise or lower the signal
Method in brief: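 HepG2, transient MRTU transfection, cis promoter elements; 24 h dosing; RT-PCR/CE fluorescence read-out of reporter mRNA; fit both directions vs DMSO.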

[7] = target: Cellular tumor antigen p53 (Homo sapiens) (UniProt P04637); assay: ATG_p53_CIS: Attagene CIS-FACTORIAL HepG2 Assay for human p53 Transcription Factor (AID 2282994); settings: HepG2 p53 cis-element reporter, Attagene mRNA; actives raise or lower the signal
Method in brief: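 Read-out: reporter mRNA by RT-PCR plus capillary electrophoresis with fluorescence detection. Human HepG2 liver cells carried transfected multi-reporter cis-element constructs, dosed 24 h. Gain or loss of signal fitted bidirectionally against DMSO control.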

[8] = BSK_3C_TissueFactor: BioMAP Diversity Plus: 3C Assay for Tissue Factor Biomarker Activity (AID 2282997); settings: BioMAP 3C HUVEC, tissue factor biomarker readout; actives raise or lower the signal
Method in brief: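 After a 24 h chemical exposure of primary human umbilical vein endothelial cells, Tissue Factor levels were quantified by ELISA.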

[9] = BSK_3C_uPAR: BioMAP Diversity Plus: 3C Assay for Urokinase-type plasminogen activator receptor (uPAR) Biomarker Activity (AID 2282998); settings: BioMAP 3C HUVEC, uPAR biomarker ELISA; actives raise or lower the signal
Method in brief: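 A multiplexed primary-cell system built on human umbilical vein endothelium was used, with chemical present for 24 h before reading. Cell-surface uPAR was detected by ELISA; signal change in either direction counted against DMSO.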

[10] = BSK_3C_VCAM1: BioMAP Diversity Plus: 3C Assay for Vascular cell adhesion molecule 1 (VCAM1) Biomarker Activity (AID 2282999); settings: BioMAP 3C HUVEC, VCAM1 ELISA, cytokine-stimulated; actives raise or lower the signal
Method in brief: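 Activity fitted in both directions relative to DMSO, with ELISA measurement of the surface marker on primary HUVEC (3C) at 24 h post-treatment; parallel SRB staining (0.1% SRB, TCA-fixed, 560 nm) flagged overt cytotoxicity.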

[11] = BSK_4H_Eotaxin3: BioMAP Diversity Plus: 4H Assay for Eotaxin 3 Biomarker Activity (AID 2283000); settings: primary human endothelial cells (HUVEC); actives raise or lower the signal
Method in brief: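 Chemicals were added to human umbilical vein endothelium cultures, and Eotaxin-3 was quantified by ELISA at 24 h. Values were derived by bidirectional fitting with DMSO serving as negative control and activity baseline.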

[12] = target: human Peroxisome Proliferator-activated Receptor alpha (PPARa), PPARA (gene 5465) (UniProt Q07869); assay: ATG_PPARa_TRANS: Attagene TRANS-FACTORIAL HepG2 Assay for human Peroxisome Proliferator-activated Receptor alpha (PPARa) (AID 2283001; active means hit-call score of the fitted dose curve at least 0.9, where 1 is the maximum)
Method in brief: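 Reporter transcripts quantified by RT-PCR plus capillary electrophoresis after 24 h treatment, fitted upward relative to DMSO. Cells: human HepG2 transiently carrying multiple GAL4-UAS reporter units driven by NR-Gal4 chimeras.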

[13] = target: Peroxisome proliferator-activated receptor gamma (Homo sapiens) (UniProt P37231); assay: ATG_PPARg_TRANS: Attagene TRANS-FACTORIAL HepG2 Assay for human Peroxisome Proliferator-activated Receptor-gamma (PPARg) (AID 2283007; active means hit-call score of the fitted dose curve at least 0.9, where 1 is the maximum)
Method in brief: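 Liver-derived HepG2 cells expressing an exogenous NR-Gal4 chimera alongside GAL4-UAS reporter genes; 24 h exposure. Fluorescence of reporter RT-PCR products, separated by capillary electrophoresis, gives mRNA induction relative to DMSO.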

[14] = target: Nuclear receptor subfamily 1 group I member 2 (Homo sapiens) (UniProt O75469); assay: ATG_PXR_TRANS: Attagene TRANS-FACTORIAL HepG2 Assay for human Pregnane X Receptor (PXR) (AID 2283008; active means hit-call score of the fitted dose curve at least 0.9, where 1 is the maximum)
Method in brief: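 Trans-factorial format: exogenous NR-Gal4 fusion activity, not endogenous factor, in transfected human HepG2 liver cells. After 24 h dosing, RNA isolated, reverse-transcribed, amplified and resolved by capillary electrophoresis; induction scored versus DMSO.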

[15] = target: human Peroxisome Proliferator-activated Receptor delta (PPARd), PPARD (gene 5467) (UniProt Q03181); assay: ATG_PPARd_TRANS: Attagene TRANS-FACTORIAL HepG2 Assay for human Peroxisome Proliferator-activated Receptor delta (PPARd) (AID 2283002; active means hit-call score of the fitted dose curve at least 0.9, where 1 is the maximum)
Method in brief: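 Read-out is induced reporter mRNA, quantified by RT-PCR with fluorescent labelling and capillary electrophoresis after 24 h dosing. Cells are HepG2 transiently carrying multiple GAL4-UAS reporter units driven by exogenous NR-GAL4 chimeras; DMSO serves as baseline.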

[16] = target: human Retinoic Acid Receptor beta (RARb), RARB (gene 5915) (UniProt P10826); assay: ATG_RARb_TRANS: Attagene TRANS-FACTORIAL HepG2 Assay for human Retinoic Acid Receptor beta (AID 2283004; active means hit-call score of the fitted dose curve at least 0.9, where 1 is the maximum)
Method in brief: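 Transient transfection of HepG2 with multiple reporter units → chemical dosing, 24 h → total RNA isolation → RT with oligo(dT) → reporter-specific PCR, 6-FAM primer extension, HpaI digest → capillary electrophoresis. Positive direction vs DMSO control.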

[17] = target: Retinoic acid receptor alpha (Homo sapiens) (UniProt P10276); assay: ATG_RARa_TRANS: Attagene TRANS-FACTORIAL HepG2 Assay for human Retinoic Acid Receptor alpha (RARa) (AID 2283005; active means hit-call score of the fitted dose curve at least 0.9, where 1 is the maximum;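 on AC50: potency for increased reporter signal meaning RARa activation over DMSO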)
Method in brief: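 Reporter transcripts, measured by RT-PCR with fluorescent labeling and capillary electrophoresis after 24 h dosing, reflect activity of an exogenous human RARa–GAL4 fusion in transiently transfected HepG2. Fitted for increase relative to DMSO.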

[18] = target: human Retinoic Acid Receptor gamma (RARg), RARG (gene 5916) (UniProt P13631); assay: ATG_RARg_TRANS: Attagene TRANS-FACTORIAL HepG2 Assay for human Retinoic Acid Receptor gamma (RARg) (AID 2283009; active means hit-call score of the fitted dose curve at least 0.9, where 1 is the maximum)
Method in brief: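 TRANS format measured activity of exogenous NR-GAL4 fusion (RARg) in transfected HepG2 liver cells after 24 h dosing. Induced reporter RNA was detected by RT-PCR/capillary electrophoresis fluorescence, analysed in the positive direction against DMSO.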

[19] = read-out: Intercellular Adhesion Molecule 1 (ICAM1), ICAM1 (gene 3383); assay: BSK_3C_ICAM1: BioMAP Diversity Plus: 3C Assay for Intercellular Adhesion Molecule 1 (ICAM1) Biomarker Activity (AID 2283003); settings: primary human endothelial cells (HUVEC); actives raise or lower the signal
Method in brief: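 Chemicals are dosed onto primary human umbilical vein endothelium (3C system). After 24 h, ICAM-1 is measured by ELISA, and responses are fitted bidirectionally relative to DMSO.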

[20] = BSK_3C_Proliferation: Cell Proliferation Assessment in the BioMAP Diversity Plus: 3C Assay (AID 2283006); settings: primary human endothelial cells (HUVEC);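 on AC50: potency may reflect either rise or fall in cell number versus DMSO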
Method in brief: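 Cells (human umbilical vein endothelial, sub-confluent) receive test chemical; after 48 h they are fixed in 10% trichloroacetic acid, stained with 0.1% SRB and read at 560 nm. Activity is referenced to DMSO, fitting increases and decreases.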

Measured: AC50

Retinoic acid receptor alpha (Homo sapiens), sequence (P10276 whole entry, looked up, the tested form may be a part): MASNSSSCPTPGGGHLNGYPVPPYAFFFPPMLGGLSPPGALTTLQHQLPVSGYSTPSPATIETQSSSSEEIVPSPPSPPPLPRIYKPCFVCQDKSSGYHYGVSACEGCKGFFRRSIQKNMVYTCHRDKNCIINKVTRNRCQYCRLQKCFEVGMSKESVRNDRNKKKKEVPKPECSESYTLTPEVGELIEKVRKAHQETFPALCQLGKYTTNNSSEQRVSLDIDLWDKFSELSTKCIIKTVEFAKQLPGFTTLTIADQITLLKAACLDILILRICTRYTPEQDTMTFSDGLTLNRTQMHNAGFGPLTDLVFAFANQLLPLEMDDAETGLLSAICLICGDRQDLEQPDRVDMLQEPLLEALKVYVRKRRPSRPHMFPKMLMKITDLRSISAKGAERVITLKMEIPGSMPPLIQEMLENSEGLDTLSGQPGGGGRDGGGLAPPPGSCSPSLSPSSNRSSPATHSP
human Retinoic Acid Receptor beta (RARb), RARB (gene 5915), sequence (P10826 whole entry, looked up): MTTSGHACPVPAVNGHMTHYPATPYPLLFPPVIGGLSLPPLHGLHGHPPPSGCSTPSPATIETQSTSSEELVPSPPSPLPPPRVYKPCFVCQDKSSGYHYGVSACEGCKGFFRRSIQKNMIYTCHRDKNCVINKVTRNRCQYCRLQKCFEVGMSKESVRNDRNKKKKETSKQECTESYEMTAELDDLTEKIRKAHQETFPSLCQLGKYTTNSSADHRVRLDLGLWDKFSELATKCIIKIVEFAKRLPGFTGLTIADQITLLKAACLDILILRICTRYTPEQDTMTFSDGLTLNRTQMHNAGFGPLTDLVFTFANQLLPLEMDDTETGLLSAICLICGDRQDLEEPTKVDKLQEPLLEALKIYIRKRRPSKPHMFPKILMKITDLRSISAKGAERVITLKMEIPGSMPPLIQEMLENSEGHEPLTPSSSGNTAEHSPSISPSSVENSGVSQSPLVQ
human Peroxisome Proliferator-activated Receptor alpha (PPARa), PPARA (gene 5465), sequence (Q07869 whole entry, looked up, the tested form may be a part): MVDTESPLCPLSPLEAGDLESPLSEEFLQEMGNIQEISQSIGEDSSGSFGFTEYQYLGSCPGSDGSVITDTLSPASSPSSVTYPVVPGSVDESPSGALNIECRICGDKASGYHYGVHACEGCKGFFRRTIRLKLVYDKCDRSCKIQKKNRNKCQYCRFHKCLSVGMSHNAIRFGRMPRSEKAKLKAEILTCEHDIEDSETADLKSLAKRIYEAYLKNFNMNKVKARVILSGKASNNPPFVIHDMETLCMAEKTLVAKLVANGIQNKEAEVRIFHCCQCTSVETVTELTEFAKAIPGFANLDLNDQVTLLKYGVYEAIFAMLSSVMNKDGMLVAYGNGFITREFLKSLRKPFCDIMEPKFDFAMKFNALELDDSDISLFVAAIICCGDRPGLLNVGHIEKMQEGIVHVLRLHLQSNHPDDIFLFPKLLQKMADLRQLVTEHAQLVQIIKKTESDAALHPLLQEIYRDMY
Cellular tumor antigen p53 (Homo sapiens), sequence (P04637 whole entry, looked up): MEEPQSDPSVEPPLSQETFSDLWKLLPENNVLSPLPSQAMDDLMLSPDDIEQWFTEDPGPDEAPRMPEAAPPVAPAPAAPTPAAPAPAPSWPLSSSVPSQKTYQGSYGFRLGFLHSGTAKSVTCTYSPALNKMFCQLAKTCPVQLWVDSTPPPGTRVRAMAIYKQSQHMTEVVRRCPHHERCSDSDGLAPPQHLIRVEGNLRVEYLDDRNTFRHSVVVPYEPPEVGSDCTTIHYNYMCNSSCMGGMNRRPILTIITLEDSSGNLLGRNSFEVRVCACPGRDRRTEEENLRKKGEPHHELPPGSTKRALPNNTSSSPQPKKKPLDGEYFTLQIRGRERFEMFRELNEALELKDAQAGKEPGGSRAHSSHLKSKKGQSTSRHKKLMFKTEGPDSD
human Retinoic Acid Receptor gamma (RARg), RARG (gene 5916), sequence (P13631 whole entry, looked up, the tested form may be a part): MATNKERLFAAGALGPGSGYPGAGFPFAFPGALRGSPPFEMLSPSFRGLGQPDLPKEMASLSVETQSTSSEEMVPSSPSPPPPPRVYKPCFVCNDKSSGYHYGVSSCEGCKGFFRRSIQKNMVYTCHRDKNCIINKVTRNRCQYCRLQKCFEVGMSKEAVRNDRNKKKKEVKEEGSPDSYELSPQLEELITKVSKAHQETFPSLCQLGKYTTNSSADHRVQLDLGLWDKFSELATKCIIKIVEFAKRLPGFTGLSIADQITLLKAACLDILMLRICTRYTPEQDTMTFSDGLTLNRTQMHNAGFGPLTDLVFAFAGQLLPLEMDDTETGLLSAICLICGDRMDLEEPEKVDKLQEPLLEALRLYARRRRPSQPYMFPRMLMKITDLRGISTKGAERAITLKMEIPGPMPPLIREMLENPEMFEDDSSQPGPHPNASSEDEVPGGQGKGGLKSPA
Peroxisome proliferator-activated receptor gamma (Homo sapiens), sequence (P37231 whole entry, looked up, the tested form may be a part): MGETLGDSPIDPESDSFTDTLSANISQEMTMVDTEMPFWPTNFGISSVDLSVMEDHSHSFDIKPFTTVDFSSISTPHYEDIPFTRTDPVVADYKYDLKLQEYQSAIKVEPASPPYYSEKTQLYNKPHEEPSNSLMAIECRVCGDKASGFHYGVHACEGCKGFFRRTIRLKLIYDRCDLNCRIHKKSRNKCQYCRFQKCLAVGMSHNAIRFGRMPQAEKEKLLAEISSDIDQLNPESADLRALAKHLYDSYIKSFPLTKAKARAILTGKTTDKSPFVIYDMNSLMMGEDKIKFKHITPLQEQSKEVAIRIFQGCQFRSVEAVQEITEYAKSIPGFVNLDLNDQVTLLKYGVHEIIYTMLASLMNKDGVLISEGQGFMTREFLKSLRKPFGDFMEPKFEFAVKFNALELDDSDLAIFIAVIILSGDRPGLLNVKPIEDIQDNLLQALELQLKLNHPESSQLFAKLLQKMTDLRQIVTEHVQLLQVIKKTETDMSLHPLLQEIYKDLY
Nuclear respiratory factor 1 (Homo sapiens), sequence (Q16656 whole entry, looked up): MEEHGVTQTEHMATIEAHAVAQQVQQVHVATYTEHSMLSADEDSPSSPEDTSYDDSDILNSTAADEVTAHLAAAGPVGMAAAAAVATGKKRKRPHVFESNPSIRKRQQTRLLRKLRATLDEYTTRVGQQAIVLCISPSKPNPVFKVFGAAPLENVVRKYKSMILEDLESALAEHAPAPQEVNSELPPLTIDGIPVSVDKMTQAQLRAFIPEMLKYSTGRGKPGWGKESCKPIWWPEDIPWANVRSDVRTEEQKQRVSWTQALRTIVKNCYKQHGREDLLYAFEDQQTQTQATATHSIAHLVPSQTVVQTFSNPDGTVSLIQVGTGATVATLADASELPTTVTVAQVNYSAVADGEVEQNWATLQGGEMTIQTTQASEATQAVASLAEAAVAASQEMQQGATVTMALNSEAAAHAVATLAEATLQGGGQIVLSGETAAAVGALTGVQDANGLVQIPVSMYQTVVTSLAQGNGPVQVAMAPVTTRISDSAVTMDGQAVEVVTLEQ
Myc proto-oncogene protein (Homo sapiens), sequence (P01106 whole entry, looked up, the tested form may be a part): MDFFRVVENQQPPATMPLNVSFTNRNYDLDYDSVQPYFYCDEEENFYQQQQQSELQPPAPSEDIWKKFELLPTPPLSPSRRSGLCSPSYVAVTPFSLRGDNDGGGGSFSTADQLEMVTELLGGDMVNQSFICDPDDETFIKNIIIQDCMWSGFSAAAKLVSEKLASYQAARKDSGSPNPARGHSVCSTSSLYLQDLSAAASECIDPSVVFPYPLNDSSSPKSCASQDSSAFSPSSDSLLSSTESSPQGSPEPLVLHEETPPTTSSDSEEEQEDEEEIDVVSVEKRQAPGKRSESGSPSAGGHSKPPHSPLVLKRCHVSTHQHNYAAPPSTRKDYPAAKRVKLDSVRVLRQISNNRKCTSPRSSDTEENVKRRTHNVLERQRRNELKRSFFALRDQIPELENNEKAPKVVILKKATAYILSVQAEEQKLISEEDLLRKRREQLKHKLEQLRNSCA
human Peroxisome Proliferator-activated Receptor delta (PPARd), PPARD (gene 5467), sequence (Q03181 whole entry, looked up, the tested form may be a part): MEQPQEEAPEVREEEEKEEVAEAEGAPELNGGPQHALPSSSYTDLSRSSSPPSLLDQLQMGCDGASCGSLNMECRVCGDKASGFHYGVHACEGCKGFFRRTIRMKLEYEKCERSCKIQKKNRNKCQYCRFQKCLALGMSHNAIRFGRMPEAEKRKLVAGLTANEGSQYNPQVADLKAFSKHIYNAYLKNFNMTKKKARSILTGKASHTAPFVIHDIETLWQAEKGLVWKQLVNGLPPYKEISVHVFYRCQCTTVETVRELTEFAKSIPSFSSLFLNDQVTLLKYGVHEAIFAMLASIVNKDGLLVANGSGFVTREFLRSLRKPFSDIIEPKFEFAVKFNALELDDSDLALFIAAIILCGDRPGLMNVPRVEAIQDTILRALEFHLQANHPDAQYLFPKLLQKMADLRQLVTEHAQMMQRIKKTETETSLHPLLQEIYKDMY
Nuclear receptor subfamily 1 group I member 2 (Homo sapiens), sequence (O75469 whole entry, looked up, the tested form may be a part): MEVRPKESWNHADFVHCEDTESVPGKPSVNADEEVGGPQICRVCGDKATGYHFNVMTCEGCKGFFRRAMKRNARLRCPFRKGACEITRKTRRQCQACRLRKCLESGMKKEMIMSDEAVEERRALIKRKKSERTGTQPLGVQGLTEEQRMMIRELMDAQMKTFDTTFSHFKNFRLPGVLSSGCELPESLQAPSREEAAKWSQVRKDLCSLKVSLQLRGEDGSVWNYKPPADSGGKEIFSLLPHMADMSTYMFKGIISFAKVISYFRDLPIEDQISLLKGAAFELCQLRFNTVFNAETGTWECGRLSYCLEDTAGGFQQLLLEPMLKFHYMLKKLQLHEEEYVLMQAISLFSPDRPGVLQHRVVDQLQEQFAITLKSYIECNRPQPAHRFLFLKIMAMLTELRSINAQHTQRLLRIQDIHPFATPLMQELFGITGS

COP(=O)(OC)SCn1c(=O)oc2cc(Cl)cnc21
active: [5] 8.25 µM | [11] 36.9 µM | [13] 14.7 µM
not listed: [15] | [16] | [17] | [18] | [19] | [20]
inactive: all other assays above

CC(C)N(C(=O)SCC(Cl)=C(Cl)Cl)C(C)C
active: [5] 13.5 µM | [6] 24.7 µM | [8] 32.9 µM | [9] 32.2 µM | [10] 35.5 µM | [11] 32 µM
not listed: [13] | [19] | [20]
inactive: all other assays above

CCC(=NOC/C=C/Cl)C1=C(O)CC(C2CCOCC2)CC1=O (configuration not stated)
not listed: [12] | [16] | [17] | [18]
inactive: all other assays above

CC(=NC#N)N(C)Cc1ccc(Cl)nc1
not listed: [15] | [16] | [19] | [20]
inactive: all other assays above

COP(=O)(OC)C(O)C(Cl)(Cl)Cl (configuration not stated)
active: [5] 29.9 µM | [6] 50 µM | [7] 9.92 µM | [17] 78.9 µM | [13] 72.2 µM
not listed: [20]
inactive: all other assays above

CCOP(=S)(Oc1cnc(C(C)(C)C)nc1)OC(C)C (configuration not stated)
active: [4] 22.4 µM | [5] 14.1 µM | [6] 2.06 µM | [8] 31.9 µM | [9] 36.2 µM | [10] 36.8 µM | [11] 31.9 µM
not listed: [12] | [16] | [20]
inactive: all other assays above

CCCCOC(=O)c1ccccc1C(=O)O
not listed: [14] | [16] | [17] | [18] | [19]
inactive: all other assays above

CCOC(=O)COc1cc(-c2nn(C)c(OC(F)F)c2Cl)c(F)cc1Cl
active: [20] 15.5 µM | [14] 29.6 µM
not listed: [19]
inactive: all other assays above

CNC(=O)Oc1cccc2c1OC(C)(C)O2
active: [2] 50 µM | [5] 37 µM | [6] 38.5 µM | [7] 6.08 µM | [10] 28.5 µM | [11] 20 µM
not listed: [16] | [17] | [18] | [20]
inactive: all other assays above

CCCOCC(=Nc1ccc(Cl)cc1C(F)(F)F)n1ccnc1
active: [5] 7 µM | [8] 28.8 µM | [9] 31.7 µM | [10] 33.6 µM | [11] 34.4 µM | [19] 29.7 µM | [17] 1.1 µM | [13] 1.36 µM
not listed: [15] | [20]
inactive: all other assays above

CN(C)NC(=O)CCC(=O)O
not listed: [14] | [16] | [18] | [19]
inactive: all other assays above

CCC(CC)Nc1c([N+](=O)[O-])cc(C)c(C)c1[N+](=O)[O-]
active: [5] 14.4 µM | [7] 72.9 µM | [10] 17.1 µM | [20] 29.2 µM | [13] 73.2 µM | [14] 27.6 µM
not listed: [12] | [16] | [17] | [18]
inactive: all other assays above

CN1COCN(Cc2cnc(Cl)s2)C1=N[N+](=O)[O-]
not listed: [14] | [15] | [17]
inactive: all other assays above

COc1ccc(C(=CC(=O)N2CCOCC2)c2ccc(Cl)cc2)cc1OC
active: [5] 8.76 µM | [6] 13.8 µM | [9] 12.7 µM
not listed: [16] | [17] | [18] | [20]
inactive: all other assays above

Reference: PubChem BioAssay (EPA / NIEHS)
